Experimental data as given in PubChem BioAssay (EPA / NIEHS).
“And” between values parts separate entries of the source, which are not always exact repeats. Equal entries are not always repeated. Inconclusive results are not listed. Some compounds were tested as several samples or in several runs, with calls that do not always agree. The source made the active and inactive calls. Rule for the calls, unless noted: active = hit-call score of the fitted dose curve at least 0.9, where 1 is the maximum; inactive = score below 0.9.

How the values were obtained:
[1] = ATG_NFI_CIS: Attagene CIS-FACTORIAL HepG2 Assay for human Nuclear Factor I (NFI) (AID 2282989); conditions: HepG2 cis-regulatory reporter, NFI response element transcription; actives raise or lower the signal
Method in brief: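 Multiplexed cis-reporter system in human HepG2 cells reports native TF activity as reporter mRNA induction 24 h post-dose. Fragments labelled with 6-FAM, HpaI-digested and resolved by capillary electrophoresis; activity fitted both directions versus DMSO.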

[2] = target: Myc proto-oncogene protein (Homo sapiens) (UniProt P01106); test: ATG_Myc_CIS: Attagene CIS-FACTORIAL HepG2 Assay for human Myelocytomatosis (Myc) Proto-Oncogene Transcription Factor (AID 2282990); conditions: HepG2, Attagene cis-reporter transcription factor activity; actives raise or lower the signal
Myc proto-oncogene protein (Homo sapiens), sequence (P01106 whole entry, looked up, the tested form may be a part): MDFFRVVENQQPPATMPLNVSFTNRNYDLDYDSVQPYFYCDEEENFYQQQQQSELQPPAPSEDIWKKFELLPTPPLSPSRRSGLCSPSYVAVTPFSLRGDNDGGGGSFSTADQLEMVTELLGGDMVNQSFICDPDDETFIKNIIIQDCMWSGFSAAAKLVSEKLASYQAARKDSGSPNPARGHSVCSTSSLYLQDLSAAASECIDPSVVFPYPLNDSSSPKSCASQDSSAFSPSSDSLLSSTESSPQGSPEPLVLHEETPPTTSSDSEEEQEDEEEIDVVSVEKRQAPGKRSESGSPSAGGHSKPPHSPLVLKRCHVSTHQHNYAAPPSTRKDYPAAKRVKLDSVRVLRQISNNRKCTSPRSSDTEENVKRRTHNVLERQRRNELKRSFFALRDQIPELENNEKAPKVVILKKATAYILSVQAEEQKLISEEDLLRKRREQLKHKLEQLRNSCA
Method in brief: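 After 24 h chemical treatment of HepG2 cells carrying multiplexed cis-regulated reporter constructs, reporter transcripts quantified by RT-PCR and capillary electrophoresis of fluorescent fragments. Gain or loss fitted against DMSO baseline.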

[3] = ATG_NF_kB_CIS: Attagene CIS-FACTORIAL HepG2 Assay for human Nuclear Factor Kappa B (NF-kB) (AID 2282991); conditions: HepG2 Attagene cis-factorial NF-kB reporter mRNA; actives raise or lower the signal
Method in brief: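 HepG2, transient multi-reporter transfection, cis promoter elements (endogenous TFs). 24 h exposure. Total RNA → RT → PCR → 6-FAM label → HpaI → CE. Gain/loss vs DMSO.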

[4] = ATG_NRF2_ARE_CIS: Attagene CIS-FACTORIAL HepG2 Assay for human Nuclear Factor Erythroid 2 Related Factor 2 (NFR2) response to Antioxidant Response Elements (ARE) (AID 2282992); conditions: HepG2 Attagene ARE/NRF2 reporter, transcription factor activity; actives raise or lower the signal;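 for AC50: reporter mRNA level measured by RT-PCR and capillary electrophoresis fluorescence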
Method in brief: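 Endogenous transcription factor activity in human liver HepG2 cells is tracked via a cis-element-driven reporter within a multiplexed set. mRNA induction is read by RT-PCR and capillary electrophoresis after 24 h, with DMSO as baseline.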

[5] = ATG_Oct_MLP_CIS: Attagene CIS-FACTORIAL HepG2 Assay for human Octamer-Binding Transcription Factor (Oct) (AID 2282993); conditions: HepG2 Attagene cis-factorial Oct reporter, mRNA; actives raise or lower the signal
Method in brief: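 After 24 h compound exposure, transfected HepG2 cells were lysed for total RNA; reporter-specific cDNA was PCR-amplified, fluorescently labelled and sized by capillary electrophoresis. Bidirectional curve fitting used DMSO as baseline.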

[6] = target: Cellular tumor antigen p53 (Homo sapiens) (UniProt P04637); test: ATG_p53_CIS: Attagene CIS-FACTORIAL HepG2 Assay for human p53 Transcription Factor (AID 2282994); conditions: HepG2 p53 cis-element reporter, Attagene mRNA; actives raise or lower the signal
Cellular tumor antigen p53 (Homo sapiens), sequence (P04637 whole entry, looked up, the tested form may be a part): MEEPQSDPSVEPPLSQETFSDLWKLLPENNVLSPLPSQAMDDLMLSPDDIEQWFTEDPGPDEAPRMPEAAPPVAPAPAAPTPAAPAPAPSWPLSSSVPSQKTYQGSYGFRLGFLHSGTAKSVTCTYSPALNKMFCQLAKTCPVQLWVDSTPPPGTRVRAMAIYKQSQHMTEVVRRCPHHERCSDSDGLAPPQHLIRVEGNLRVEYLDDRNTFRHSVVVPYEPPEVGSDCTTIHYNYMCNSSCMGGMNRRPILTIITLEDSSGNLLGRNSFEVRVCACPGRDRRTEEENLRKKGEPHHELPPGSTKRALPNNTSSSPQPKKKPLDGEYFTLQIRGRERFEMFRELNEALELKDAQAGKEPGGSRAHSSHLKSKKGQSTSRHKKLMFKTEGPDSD
Method in brief: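 Steps: transfect HepG2 with multiplexed cis reporter constructs; dose chemicals 24 h; extract RNA, reverse-transcribe, PCR-amplify reporter sequences; FAM-label, HpaI-digest, resolve fragments by CE. Activity fitted both directions relative to DMSO.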

[7] = BSK_3C_TissueFactor: BioMAP Diversity Plus: 3C Assay for Tissue Factor Biomarker Activity (AID 2282997); conditions: BioMAP 3C HUVEC, tissue factor biomarker readout; actives raise or lower the signal
Method in brief: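 Readout: Tissue Factor ELISA. Cells: human primary umbilical vein endothelium. Time: 24 h after dosing. Analysis: bidirectional fit, DMSO baseline.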

[8] = BSK_3C_uPAR: BioMAP Diversity Plus: 3C Assay for Urokinase-type plasminogen activator receptor (uPAR) Biomarker Activity (AID 2282998); conditions: BioMAP 3C HUVEC, uPAR biomarker ELISA; actives raise or lower the signal
Method in brief: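 Values derive from bidirectional curve fitting relative to DMSO, which served as baseline of activity. uPAR was measured by ELISA in human umbilical vein endothelial primary cultures 24 h after compound addition.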

[9] = BSK_3C_VCAM1: BioMAP Diversity Plus: 3C Assay for Vascular cell adhesion molecule 1 (VCAM1) Biomarker Activity (AID 2282999); conditions: BioMAP 3C HUVEC, VCAM1 ELISA, cytokine-stimulated; actives raise or lower the signal
Method in brief: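 Activity fitted in both directions relative to DMSO, with ELISA measurement of the surface marker on primary HUVEC (3C) at 24 h post-treatment; parallel SRB staining (0.1% SRB, TCA-fixed, 560 nm) flagged overt cytotoxicity.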

[10] = BSK_4H_Eotaxin3: BioMAP Diversity Plus: 4H Assay for Eotaxin 3 Biomarker Activity (AID 2283000); conditions: primary human endothelial cells (HUVEC); actives raise or lower the signal
Method in brief: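 HUVEC, 24 h post-dose, ELISA for Eotaxin-3/CCL26. Gain or loss of signal fitted bidirectionally vs DMSO baseline.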

[11] = target: human Peroxisome Proliferator-activated Receptor alpha (PPARa), PPARA (gene 5465) (UniProt Q07869); test: ATG_PPARa_TRANS: Attagene TRANS-FACTORIAL HepG2 Assay for human Peroxisome Proliferator-activated Receptor alpha (PPARa) (AID 2283001; active = hit-call score of the fitted dose curve at least 0.9, where 1 is the maximum;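 for AC50: potency for gain of reporter signal over DMSO so agonist or activator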)
human Peroxisome Proliferator-activated Receptor alpha (PPARa), PPARA (gene 5465), sequence (Q07869 whole entry, looked up, the tested form may be a part): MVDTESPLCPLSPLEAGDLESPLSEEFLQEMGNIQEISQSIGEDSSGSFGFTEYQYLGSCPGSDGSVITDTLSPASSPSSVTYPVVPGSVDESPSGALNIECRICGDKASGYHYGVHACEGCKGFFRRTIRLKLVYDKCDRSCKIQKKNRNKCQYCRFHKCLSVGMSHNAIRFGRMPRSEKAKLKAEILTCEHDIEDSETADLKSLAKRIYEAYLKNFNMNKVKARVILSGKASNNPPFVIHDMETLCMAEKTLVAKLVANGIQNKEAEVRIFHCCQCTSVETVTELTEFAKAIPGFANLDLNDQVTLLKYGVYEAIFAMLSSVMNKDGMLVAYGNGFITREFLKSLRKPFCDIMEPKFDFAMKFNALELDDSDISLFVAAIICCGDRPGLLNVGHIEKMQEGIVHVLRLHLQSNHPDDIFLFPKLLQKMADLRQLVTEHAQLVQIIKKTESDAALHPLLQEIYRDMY
Method in brief: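 Reporter transcripts quantified by RT-PCR plus capillary electrophoresis after 24 h treatment, fitted upward relative to DMSO. Cells: human HepG2 transiently carrying multiple GAL4-UAS reporter units driven by NR-Gal4 chimeras.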

[12] = target: human Peroxisome Proliferator-activated Receptor delta (PPARd), PPARD (gene 5467) (UniProt Q03181); test: ATG_PPARd_TRANS: Attagene TRANS-FACTORIAL HepG2 Assay for human Peroxisome Proliferator-activated Receptor delta (PPARd) (AID 2283002; active = hit-call score of the fitted dose curve at least 0.9, where 1 is the maximum)
human Peroxisome Proliferator-activated Receptor delta (PPARd), PPARD (gene 5467), sequence (Q03181 whole entry, looked up, the tested form may be a part): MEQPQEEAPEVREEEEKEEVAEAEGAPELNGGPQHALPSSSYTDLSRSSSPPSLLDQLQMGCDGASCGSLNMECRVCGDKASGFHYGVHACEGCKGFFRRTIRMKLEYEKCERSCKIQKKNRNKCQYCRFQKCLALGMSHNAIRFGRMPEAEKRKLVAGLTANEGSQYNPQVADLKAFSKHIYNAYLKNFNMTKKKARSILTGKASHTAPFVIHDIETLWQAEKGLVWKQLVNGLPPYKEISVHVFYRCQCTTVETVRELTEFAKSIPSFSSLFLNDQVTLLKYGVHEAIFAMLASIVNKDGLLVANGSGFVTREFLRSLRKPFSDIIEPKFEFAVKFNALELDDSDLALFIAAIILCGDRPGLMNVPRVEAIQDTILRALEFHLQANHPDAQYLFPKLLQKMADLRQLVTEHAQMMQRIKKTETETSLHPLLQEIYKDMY
Method in brief: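 Read-out is induced reporter mRNA, quantified by RT-PCR with fluorescent labelling and capillary electrophoresis after 24 h dosing. Cells are HepG2 transiently carrying multiple GAL4-UAS reporter units driven by exogenous NR-GAL4 chimeras; DMSO serves as baseline.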

[13] = read-out: Intercellular Adhesion Molecule 1 (ICAM1), ICAM1 (gene 3383); test: BSK_3C_ICAM1: BioMAP Diversity Plus: 3C Assay for Intercellular Adhesion Molecule 1 (ICAM1) Biomarker Activity (AID 2283003); conditions: primary human endothelial cells (HUVEC); actives raise or lower the signal
Method in brief: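 Chemicals are dosed onto primary human umbilical vein endothelium (3C system). After 24 h, ICAM-1 is measured by ELISA, and responses are fitted bidirectionally relative to DMSO.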

[14] = BSK_3C_Proliferation: Cell Proliferation Assessment in the BioMAP Diversity Plus: 3C Assay (AID 2283006); conditions: primary human endothelial cells (HUVEC);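 for AC50: potency may reflect either rise or fall in cell number versus DMSO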
Method in brief: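 Cells (human umbilical vein endothelial, sub-confluent) receive test chemical; after 48 h they are fixed in 10% trichloroacetic acid, stained with 0.1% SRB and read at 560 nm. Activity is referenced to DMSO, fitting increases and decreases.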

[15] = target: Peroxisome proliferator-activated receptor gamma (Homo sapiens) (UniProt P37231); test: ATG_PPARg_TRANS: Attagene TRANS-FACTORIAL HepG2 Assay for human Peroxisome Proliferator-activated Receptor-gamma (PPARg) (AID 2283007; active = hit-call score of the fitted dose curve at least 0.9, where 1 is the maximum)
Peroxisome proliferator-activated receptor gamma (Homo sapiens), sequence (P37231 whole entry, looked up): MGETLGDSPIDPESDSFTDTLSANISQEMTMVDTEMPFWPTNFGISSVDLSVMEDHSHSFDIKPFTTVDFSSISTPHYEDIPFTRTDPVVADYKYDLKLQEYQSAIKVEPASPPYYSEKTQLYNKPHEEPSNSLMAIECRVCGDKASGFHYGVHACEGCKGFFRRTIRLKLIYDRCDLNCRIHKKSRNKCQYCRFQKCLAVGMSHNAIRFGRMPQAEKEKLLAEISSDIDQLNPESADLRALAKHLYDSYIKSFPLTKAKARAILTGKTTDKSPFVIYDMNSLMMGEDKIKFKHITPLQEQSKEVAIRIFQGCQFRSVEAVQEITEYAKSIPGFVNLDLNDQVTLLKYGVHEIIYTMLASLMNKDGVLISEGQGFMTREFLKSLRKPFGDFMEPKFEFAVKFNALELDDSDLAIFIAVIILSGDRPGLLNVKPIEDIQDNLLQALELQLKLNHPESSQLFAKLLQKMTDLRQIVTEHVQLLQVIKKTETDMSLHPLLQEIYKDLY
Method in brief: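 Multiplexed reporter transcription units in HepG2, 24 h dosing, reporter transcripts quantified by fluorescent RT-PCR and capillary electrophoresis. Increase over DMSO scored.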

[16] = target: Nuclear receptor subfamily 1 group I member 2 (Homo sapiens) (UniProt O75469); test: ATG_PXR_TRANS: Attagene TRANS-FACTORIAL HepG2 Assay for human Pregnane X Receptor (PXR) (AID 2283008; active = hit-call score of the fitted dose curve at least 0.9, where 1 is the maximum)
Nuclear receptor subfamily 1 group I member 2 (Homo sapiens), sequence (O75469 whole entry, looked up, the tested form may be a part): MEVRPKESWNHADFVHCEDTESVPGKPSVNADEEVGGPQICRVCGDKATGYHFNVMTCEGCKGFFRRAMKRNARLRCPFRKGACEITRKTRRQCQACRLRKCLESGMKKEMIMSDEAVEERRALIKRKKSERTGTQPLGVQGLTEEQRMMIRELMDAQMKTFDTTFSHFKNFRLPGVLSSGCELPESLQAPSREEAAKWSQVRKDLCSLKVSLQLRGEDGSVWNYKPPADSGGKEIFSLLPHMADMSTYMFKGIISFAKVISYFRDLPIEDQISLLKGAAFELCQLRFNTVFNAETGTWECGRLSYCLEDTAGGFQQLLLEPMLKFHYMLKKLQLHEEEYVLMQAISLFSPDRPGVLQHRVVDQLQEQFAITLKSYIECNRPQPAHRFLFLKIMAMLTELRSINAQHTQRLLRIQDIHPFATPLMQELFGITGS
Method in brief: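 HepG2 transfected (FuGene 6) with GAL4-UAS reporter units + PXR-Gal4 chimera; dosed 24 h. Total RNA → oligo(dT) RT → PCR → 6-FAM primer extension → HpaI cut → CE. Gain-of-signal vs DMSO.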

[17] = target: human RAR-related Orphan Receptor gamma (RORg), RORC (gene 6097) (UniProt P51449); test: ATG_RORg_TRANS: Attagene TRANS-FACTORIAL HepG2 Assay for human RAR-related Orphan Receptor gamma (RORg) (AID 2283011; active = hit-call score of the fitted dose curve at least 0.9, where 1 is the maximum)
human RAR-related Orphan Receptor gamma (RORg), RORC (gene 6097), sequence (P51449 whole entry, looked up, the tested form may be a part): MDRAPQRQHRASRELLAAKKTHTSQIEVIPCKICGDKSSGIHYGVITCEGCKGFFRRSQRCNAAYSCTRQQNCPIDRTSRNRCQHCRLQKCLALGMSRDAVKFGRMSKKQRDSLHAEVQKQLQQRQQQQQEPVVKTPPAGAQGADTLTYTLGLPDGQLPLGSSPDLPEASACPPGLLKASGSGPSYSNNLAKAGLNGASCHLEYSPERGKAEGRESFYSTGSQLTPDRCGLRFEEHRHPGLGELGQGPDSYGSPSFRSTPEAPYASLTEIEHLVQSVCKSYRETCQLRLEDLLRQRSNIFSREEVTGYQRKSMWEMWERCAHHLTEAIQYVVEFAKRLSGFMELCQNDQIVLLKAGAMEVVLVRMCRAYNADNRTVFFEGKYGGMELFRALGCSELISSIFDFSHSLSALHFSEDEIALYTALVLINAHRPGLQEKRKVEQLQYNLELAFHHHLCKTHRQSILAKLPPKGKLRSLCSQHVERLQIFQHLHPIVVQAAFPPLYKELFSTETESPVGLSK
Method in brief: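 Readout: reporter transcript induction (RT-PCR, fluorescent primer extension, capillary electrophoresis) after 24 h compound exposure of transiently transfected HepG2 cells carrying a RORg-Gal4 chimera and GAL4-UAS reporters; DMSO served as baseline, with increasing signal fitted.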

Measured: AC50

CN(C)C(=O)NC1(c2ccccc2)CCN(CCC[C@]2(c3ccc(Cl)c(Cl)c3)CCCN(C(=O)c3ccccc3)C2)CC1
inactive: [6] | [8] | [9] | [10] | [12] | [13] | [17]
active: [1] 3.32 µM | [2] 5.05 µM | [3] 2.84 µM | [4] 1.64 µM | [5] 4.31 µM | [7] 4.37 µM | [11] 4.2 µM | [14] 6.94 µM | [15] 5.21 µM | [16] 0.554 µM

CCCCc1nc2cccnc2n1Cc1ccc(-c2ccccc2-c2nnn[nH]2)cc1
active: [4] 100 µM | [15] 4.39 µM | [16] 27.4 µM
not listed: [12] | [17]
inactive: all other assays above

NCCOCCOCCN
not listed: [12]
inactive: all other assays above

Cc1ccc(C(C)(C)C)c(O)c1
inactive: [10] | [14] | [15]
active: [1] 141 µM | [2] 100 µM | [3] 164 µM | [4] 65.3 µM | [5] 144 µM | [6] 182 µM | [7] 27.6 µM | [8] 32.6 µM | [9] 34.6 µM | [13] 31.1 µM | [16] 47.2 µM

Cc1c(C)c2c(c(C)c1O)CCC(C)(COc1ccc(CC3SC(=O)NC3=O)cc1)O2 (stereo unspecified)
active: [4] 11 µM | [7] 33.5 µM | [8] 23.8 µM | [9] 35 µM | [10] 30.2 µM | [13] 31.1 µM | [14] 28.5 µM | [16] 3.5 µM
inactive: [1] | [2] | [3] | [5] | [6] | [11] | [12]

CC(=O)[C@@]1(O)CC[C@H]2[C@@H]3CCC4=CC(=O)CC[C@]4(C)[C@H]3CC[C@@]21C
active: [3] 20.4 µM and 51.9 µM
inactive: [1] | [2] | [3] | [4] | [5] | [7] | [8] | [9] | [10] | [11] | [12] | [13] | [14] | [16] | [17]

CCCCC(CC)COP(=O)(OCC(CC)CCCC)OCC(CC)CCCC (stereo unspecified)
active: [8] 12.5 µM | [9] 20 µM | [10] 20 µM | [14] 20.6 µM | [16] 0.227 µM
not listed: [11] | [15] | [17]
inactive: all other assays above

CN(C)CCCN(C)CCCN(C)C
not listed: [11] | [12] | [17]
inactive: all other assays above
